“And” between values parts separate entries of the source, which are not always exact repeats. Equal values may be shown once. Screen size: about 5,500 compounds; about 2,000 (36%) were called active. Not shown: some 18% with an inconclusive outcome. No stated cut-off is given here; in the data, active means normalized growth mostly below about 0.91 (no sharp cut-off); inconclusive means no clear call, values can overlap the other calls; inactive means mostly above about 0.92. Some of the results follow.
Test: chemical genetic growth profiling, strain panel (AID 1159580);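 further: tested at 20 µM; growth read once vehicle control cultures reached saturation at 30 °C; 1 = growth at the plate median or of vehicle wells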
Details: S. cerevisiae deletion strains, growth OD

Measured: normalized growth

CN(C)CCOC(C)(c1ccccc1)c1ccccn1 (centres undefined)
inactive: locus YAL021C, strain ccr4, stronger effect = lower value 1.03 | locus YAL026C, strain drs2, stronger effect = lower value 1 | locus YAL030W, strain snc1, stronger effect = lower value 0.993 | locus YAL040C, strain CLN3, stronger effect = lower value 0.998 | locus YBL061C, strain skt5, stronger effect = lower value 1 | locus YBR009C, strain hhf1, stronger effect = lower value 1 | locus YBR021W, strain FUR4, stronger effect = lower value 1.01 | locus YBR023C, strain chs3, stronger effect = lower value 1.01 | locus YBR171W, strain sec66, stronger effect = lower value 1 | locus YBR229C, strain ROT2, stronger effect = lower value 1.01 | locus YBR231C, strain swc5, stronger effect = lower value 1 | locus YBR279W, strain paf1, stronger effect = lower value 1.01 | locus YCL011C, strain gbp2, stronger effect = lower value 1 | locus YCL016C, strain dcc1, stronger effect = lower value 1.01 | locus YCL029C, strain bik1, stronger effect = lower value 0.958 | locus YCL061C, strain MRC1 (second series), stronger effect = lower value 1.01 | locus YCL061C, strain MRC1, stronger effect = lower value 1.01 | locus YCL069W, strain vba3, stronger effect = lower value 1.02 | locus YCR088W, strain abp1, stronger effect = lower value 1.02 | locus YDL005C, strain med2, stronger effect = lower value 1.01 | locus YDL035C, strain GPR1, stronger effect = lower value 1.02 | locus YDL040C, strain nat1, stronger effect = lower value 1.01 | locus YDL074C, strain BRE1, stronger effect = lower value 0.977 | locus YDL101C, strain DUN1, stronger effect = lower value 0.989 | locus YDL185W, strain tfp1, stronger effect = lower value 0.953 | locus YDL192W, strain arf1, stronger effect = lower value 0.99 | locus YDR001C, strain nth1, stronger effect = lower value 1.01 | locus YDR069C, strain doa4, stronger effect = lower value 0.975 | locus YDR101C, strain arx1, stronger effect = lower value 0.993 | locus YDR137W, strain rgp1, stronger effect = lower value 0.991 | locus YDR150W, strain NUM1, stronger effect = lower value 1 | locus YDR159W, strain sac3, stronger effect = lower value 0.928 | locus YDR162C, strain NBP2, stronger effect = lower value 0.998 | locus YDR195W, strain ref2 0.995 | locus YDR297W, strain sur2, stronger effect = lower value 0.973 | locus YDR318W, strain mcm21, stronger effect = lower value 0.981 | locus YDR334W, strain swr1, stronger effect = lower value 1.01 | locus YDR335W, strain msn5, stronger effect = lower value 0.985 | locus YDR363W, strain ESC2, stronger effect = lower value 0.994 | locus YDR388W, stronger effect = lower value 0.989 | locus YDR392W, strain spt3, stronger effect = lower value 0.974 | locus YDR502C, strain sam2, stronger effect = lower value 0.998 | locus YEL003W, strain gim4, stronger effect = lower value 1.01 | locus YEL037C, strain rad23, stronger effect = lower value 1.01 | locus YEL061C, strain CIN8 (second series), stronger effect = lower value 1.01 | locus YEL061C, strain CIN8, stronger effect = lower value 0.991 | locus YER002W, strain NOP16, stronger effect = lower value 1 | locus YER015W, strain faa2, stronger effect = lower value 1.01 | locus YER016W, strain bim1, stronger effect = lower value 1.01 | locus YER110C, stronger effect = lower value 0.961 | locus YER111C, strain swi4, stronger effect = lower value 1.02 | locus YER155C, strain BEM2 (second series), stronger effect = lower value 0.99 | locus YER155C, strain BEM2, stronger effect = lower value 0.994 | locus YER167W, strain BCK2, stronger effect = lower value 0.986 | locus YFR010W, strain ubp6, stronger effect = lower value 1.02 | locus YGL078C, strain dbp3, stronger effect = lower value 0.981 | locus YGL086W, strain mad1, stronger effect = lower value 1.01 | locus YGL167C, strain pmr1, stronger effect = lower value 1 | locus YGL173C, strain kem1, stronger effect = lower value 1.03 | locus YGL227W, strain vid30, stronger effect = lower value 0.997 | locus YGL240W, strain doc1, stronger effect = lower value 1 | locus YGL248W, strain PDE1, stronger effect = lower value 0.979 | locus YGL253W, strain hxk2, stronger effect = lower value 1.01 | locus YGR135W, strain pre9, stronger effect = lower value 0.951 | locus YGR229C, strain SMI1, stronger effect = lower value 0.995 | locus YGR252W, strain gcn5, stronger effect = lower value 0.994 | locus YHR013C, strain ard1, stronger effect = lower value 0.986 | locus YHR027C, strain rpn1, stronger effect = lower value 1.01 | locus YHR030C, strain SLT2, stronger effect = lower value 1 and 1.04 | locus YHR079C, strain IRE1 (second series), stronger effect = lower value 0.974 | locus YHR079C, strain IRE1, stronger effect = lower value 1.03 | locus YHR094C, strain hxt1, stronger effect = lower value 0.985 | locus YHR129C, strain ARP1, stronger effect = lower value 1 | locus YHR142W, strain chs7, stronger effect = lower value 1.03 | locus YHR200W, strain rpn10, stronger effect = lower value 0.983 | locus YIL066C, strain RNR3, stronger effect = lower value 0.995 | locus YIL073C, strain SPO22, stronger effect = lower value 0.924 | locus YIL125W, strain kgd1, stronger effect = lower value 0.992 | locus YIR030C, strain dcg1, stronger effect = lower value 0.96 | locus YJL092W, strain hpr5, stronger effect = lower value 1.02 | locus YJL095W, strain BCK1 (second series), stronger effect = lower value 0.983 | locus YJL095W, strain BCK1, stronger effect = lower value 0.955 and 1.03 | locus YJL115W, strain asf1, stronger effect = lower value 1.01 | locus YJL129C, strain trk1, stronger effect = lower value 1.03 | locus YJL134W, strain LCB3, stronger effect = lower value 1 | locus YJL154C, strain vps35, stronger effect = lower value 1.01 | locus YJL164C, strain tpk1, stronger effect = lower value 1.01 | locus YJL166W, strain qcr8, stronger effect = lower value 1 | locus YJL168C, strain set2, stronger effect = lower value 0.991 | locus YJL187C, strain SWE1 (second series), stronger effect = lower value 0.977 | locus YJL187C, strain SWE1, stronger effect = lower value 0.999 | locus YJR043C, strain POL32, stronger effect = lower value 1.04 | locus YJR066W, strain TOR1, stronger effect = lower value 0.941 | locus YJR075W, strain HOC1, stronger effect = lower value 0.974 | locus YKL009W, strain mrt4, stronger effect = lower value 0.954 | locus YKL068W, stronger effect = lower value 0.983 | locus YKL085W, strain MDH1 (second series), stronger effect = lower value 0.971 | locus YKL085W, strain MDH1, stronger effect = lower value 0.971 | locus YKL160W, strain elf1, stronger effect = lower value 0.988 | locus YKR001C, strain vps1, stronger effect = lower value 0.976 | locus YKR026C, strain gcn3, stronger effect = lower value 1 | locus YKR091W, strain srl3, stronger effect = lower value 1.01 | locus YLL001W, strain dnm1, stronger effect = lower value 1.02 | locus YLL026W, stronger effect = lower value 1 | locus YLL041C, strain sdh2, stronger effect = lower value 0.963 | locus YLR027C, strain aat2, stronger effect = lower value 0.997 | locus YLR039C, strain RIC1, stronger effect = lower value 0.989 | locus YLR058C, strain SHM2, stronger effect = lower value 0.993 | locus YLR102C, strain apc9, stronger effect = lower value 0.976 | locus YLR113W, strain HOG1, stronger effect = lower value 1.07 | locus YLR221C, strain rsa3, stronger effect = lower value 1.01 | locus YLR258W, strain gsy2, stronger effect = lower value 0.985 | locus YLR262C, strain YPT6 (second series), stronger effect = lower value 1.05 | locus YLR262C, strain YPT6, stronger effect = lower value 0.939 | locus YLR268W, strain sec22, stronger effect = lower value 0.983 | locus YLR320W, strain mms22, stronger effect = lower value 0.984 | locus YLR330W, strain CHS5, stronger effect = lower value 0.995 | locus YLR342W, strain FKS1 (second series), stronger effect = lower value 1.07 | locus YLR342W, strain FKS1, stronger effect = lower value 1.02 | locus YLR357W, strain rsc2, stronger effect = lower value 1.02 | locus YLR370C, strain arc18, stronger effect = lower value 0.967 | locus YLR371W, strain rom2, stronger effect = lower value 0.97 | locus YLR384C, strain iki3, stronger effect = lower value 0.996 | locus YLR418C, strain cdc73, stronger effect = lower value 0.98 | locus YML016C, strain PPZ1, stronger effect = lower value 1 | locus YML032C, strain rad52, stronger effect = lower value 0.997 | locus YML120C, strain ndi1, stronger effect = lower value 0.995 | locus YML124C, strain tub3, stronger effect = lower value 0.985 | locus YMR058W, strain fet3, stronger effect = lower value 1.03 | locus YMR078C, strain ctf18, stronger effect = lower value 0.963 | locus YMR125W, strain sto1, stronger effect = lower value 1 | locus YMR129W, stronger effect = lower value 0.982 | locus YMR205C, strain PFK2, stronger effect = lower value 0.992 | locus YMR223W, strain ubp8, stronger effect = lower value 0.966 | locus YMR231W, strain pep5, stronger effect = lower value 1.01 | locus YMR263W, strain SAP30, stronger effect = lower value 0.991 | locus YMR307W, strain GAS1, stronger effect = lower value 1.04 and 0.992 | locus YNL067W, strain RPL9B, stronger effect = lower value 0.967 | locus YNL071W, strain lat1, stronger effect = lower value 1.01 | locus YNL175C, strain NOP13, stronger effect = lower value 0.992 | locus YNL183C, strain NPR1, stronger effect = lower value 1 | locus YNL197C, strain WHI3, stronger effect = lower value 0.982 | locus YNL209W, strain ssb2, stronger effect = lower value 1.02 | locus YNL224C, strain SQS1, stronger effect = lower value 1 | locus YNL233W, strain BNI4, stronger effect = lower value 0.986 | locus YNL248C, strain rpa49, stronger effect = lower value 1.04 | locus YNL250W, strain rad50, stronger effect = lower value 0.984 | locus YNL271C, strain bni1, stronger effect = lower value 0.987 | locus YNL298W, strain CLA4, stronger effect = lower value 0.989 | locus YNL307C, strain MCK1, stronger effect = lower value 0.983 | locus YNL322C, strain KRE1 (second series), stronger effect = lower value 1.01 | locus YNL322C, strain KRE1, stronger effect = lower value 0.994 | locus YNR049C, strain mso1, stronger effect = lower value 0.962 | locus YNR052C, strain pop2, stronger effect = lower value 0.977 | locus YOL012C, strain htz1 0.665 | locus YOL147C, strain pex11, stronger effect = lower value 0.984 | locus YOR001W, strain rrp6, stronger effect = lower value 1.03 | locus YOR061W, strain CKA2, stronger effect = lower value 0.996 | locus YOR069W, strain VPS5, stronger effect = lower value 0.999 | locus YOR070C, strain gyp1, stronger effect = lower value 1 | locus YOR080W, strain dia2, stronger effect = lower value 1.01 | locus YOR083W, strain WHI5 (second series), stronger effect = lower value 0.984 | locus YOR083W, strain WHI5, stronger effect = lower value 0.973 | locus YOR106W, strain vam3, stronger effect = lower value 1.02 | locus YOR136W, strain idh2, stronger effect = lower value 0.983 | locus YOR144C, strain elg1, stronger effect = lower value 0.993 | locus YOR184W, strain ser1, stronger effect = lower value 0.959 | locus YOR231W, strain MKK1, stronger effect = lower value 1.07 | locus YOR265W, strain rbl2, stronger effect = lower value 0.999 | locus YOR270C, strain vph1, stronger effect = lower value 1.07 | locus YOR290C, strain snf2, stronger effect = lower value 1.01 | locus YOR316C, strain cot1, stronger effect = lower value 0.975 | locus YPL051W, strain arl3, stronger effect = lower value 1 | locus YPL055C, strain LGE1, stronger effect = lower value 0.992 and 1.03 | locus YPL078C, strain atp4, stronger effect = lower value 1 | locus YPL106C, strain sse1, stronger effect = lower value 0.98 | locus YPL240C, strain hsp82, stronger effect = lower value 0.977 | locus YPL241C, strain CIN2, stronger effect = lower value 0.999 | locus YPL256C, strain CLN2, stronger effect = lower value 1.03 | locus YPR119W, strain clb2, stronger effect = lower value 0.98 | locus YPR141C, strain kar3, stronger effect = lower value 0.971 | locus YPR163C, strain tif3, stronger effect = lower value 0.977 | locus YPR167C, strain met16, stronger effect = lower value 0.98 | strain wtn01, stronger effect = lower value 0.996
